A selection: hits, their analogues and other compounds. The true share with any hit is near 2.6%.
APOBEC3G inh: APOBEC3G DNA deaminase inhibitors, primary screen, biochemical, fluorescence, single-stranded DNA substrate, uHTS; recombinant A3G, ssDNA deamination FAM/TAMRA fluorescence; inhibition, % at 20 µM; 330,000 compounds, 0.28% hits; AID 493012, 2011;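 active means inhibition of at least 40% at 20 µM, with no more than 30% in the related APOBEC3A deaminase screen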
PHOSPHO1 inh: PubChem AID 1565; inhibition, % at 13.3 µM; Phosphoethanolamine/phosphocholine phosphatase (Homo sapiens), Q8TCT1; recombinant PHOSPHO1, absorbance phosphatase assay; 290,000 compounds, 1.1% hits; in the data active means inhibition above about 60%
Target sequence (Q8TCT1 whole entry, looked up): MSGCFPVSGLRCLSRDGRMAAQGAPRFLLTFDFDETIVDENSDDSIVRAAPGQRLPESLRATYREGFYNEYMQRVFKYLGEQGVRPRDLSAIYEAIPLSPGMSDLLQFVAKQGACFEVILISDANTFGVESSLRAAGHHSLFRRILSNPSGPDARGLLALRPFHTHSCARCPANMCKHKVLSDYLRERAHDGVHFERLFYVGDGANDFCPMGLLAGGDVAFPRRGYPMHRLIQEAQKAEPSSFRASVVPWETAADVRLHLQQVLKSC
MLLE-PAM2 inh: inhibitors of PABP1 MLLE–PAM2 peptide binding, primary screen, biochemical, fluorescence polarization, FITC-PAM2, GST-MLLE. inhibition, % at 20 µM. 360,000 compounds, 0.36% hits. AID 588489, 2011; in the data active means inhibition above about 35%, passing the limit was not always enough
PABP polyA inh: PABP poly(A) RNA binding inhibitors, primary screen, biochemical, fluorescence polarization, uHTS. AID 2014, 2009. Polyadenylate-binding protein 1 (Homo sapiens), P11940. calls only at 35 µM. 290,000 compounds, 1% hits;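 further: calls also rest on retests at 20 µM and on dose response follow-up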
APOBEC3A inh: APOBEC3A ssDNA deaminase inhibitors, primary screen, selectivity assay for APOBEC3G inhibitor project, biochemical, FAM/TAMRA oligo cleavage fluorescence; 330,000 compounds, 0.41% hits; AID 493011, 2011; DNA dC->dU-editing enzyme APOBEC-3A (Homo sapiens), P31941; recombinant A3A, FAM/TAMRA ssDNA deamination fluorescence; inhibition, % at 20 µM;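 active means at least 40% inhibition at 20 µM here, with at most 30% in a related deaminase screen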
Target sequence (P31941 whole entry, looked up): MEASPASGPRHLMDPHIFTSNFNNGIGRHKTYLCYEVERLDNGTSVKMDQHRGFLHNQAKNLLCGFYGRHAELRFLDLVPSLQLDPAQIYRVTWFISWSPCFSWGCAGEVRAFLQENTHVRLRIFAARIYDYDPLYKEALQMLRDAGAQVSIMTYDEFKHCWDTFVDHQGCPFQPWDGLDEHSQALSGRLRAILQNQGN
eIF4H FP inh: human eIF4H binding inhibitors, primary screen, translation initiation inhibitor project, biochemical, uHTS, fluorescence polarization; inhibition, % at 35 µM; eIF4H fluorescence polarization binding assay; 290,000 compounds, 0.94% hits;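 further: calls also rest on retests at 20 µM and on dose response follow-up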
Numbers stand for hits; - = inactive; ? = inconclusive; . = not tested or not shown; + = active, no number. Unless noted, how the calls were made is not given here.

SMILES	APOBEC3G inh	PHOSPHO1 inh	MLLE-PAM2 inh	PABP polyA inh	APOBEC3A inh	eIF4H FP inh
CCOC(=O)c1cnc2ccc(Br)cc2c1NCCO	-	-	-	-	-	-
COc1cccc(C2Nc3c(F)cc(Br)cc3C3C=CCC32)c1OC (stereo unspecified)	-	-	-	-	-	-
O=C(O)CCSCC(=O)c1ccc2c(c1)OCCO2	-	78	-	-	-	-
COc1ccc(N2CCN(C(=O)CN(c3cccc(Br)c3)S(C)(=O)=O)CC2)cc1	-	-	-	-	-	-
Cn1c(=O)c2[nH]c(COc3ccccc3)nc2n(C)c1=O	.	.	63	.	.	.
CCN(C(=O)COC(=O)c1ccc(SC)cc1OC)C1CCS(=O)(=O)C1 (stereo unspecified)	-	.	-	.	-	.
O=C(C1=C(O)C(=O)N(CC2CCCO2)C1c1ccc(Cl)cc1Cl)c1ccco1 (stereo unspecified)	-	-	-	-	-	-
CCn1c2ccccc2c2cc(NC(=O)CSc3nnc(-c4ccc(OC)c(OC)c4)n3N)ccc21	-	-	-	-	-	-
COc1ccccc1-c1nc(SCC(=O)Nc2cc(C)on2)c2c(=O)n(C)c(=O)n(C)c2n1	-	65	-	-	-	-
O=C(COC(=O)c1ccccc1Br)NCCC1=CCCCC1	-	-	-	-	-	-
Cc1cccc(NC(=O)C(=O)NCC2CCCN2S(=O)(=O)c2ccccc2)c1 (stereo unspecified)	-	.	-	.	-	.
CCC[C@@H]1C=C(C(=O)OCC)[C@H](c2ccccc2)N1S(=O)(=O)c1ccc(C)cc1	.	.	-	.	.	.
Cn1nc([N+](=O)[O-])nc1Oc1ccc(C(C)(C)C)cc1	-	-	-	-	-	-
O=C1CC(=O)Nc2cc(S(=O)(=O)N3CCN(c4ccc([N+](=O)[O-])cc4)CC3)ccc2N1	-	-	-	-	-	70
CCOC(=O)c1[nH]c2ccccc2c1NC(=O)NC(C)C	-	-	-	-	-	-
Cc1cccc(NC(=O)C2CC(=O)n3cnnc3S2)c1 (stereo unspecified)	-	95.4	-	-	-	-
Cc1sc2nc(COC(=O)c3ccc(Cl)c(N)c3)[nH]c(=O)c2c1C	-	-	-	+	-	74.3
Cc1cccc2nc(CSCc3ccco3)cn12	-	-	44	+	-	76
Cc1ccc(C(=O)O)cc1N1C(=O)c2cccc3c([N+](=O)[O-])ccc(c23)C1=O	-	-	-	+	-	101
O=C(O)CN1C(=O)/C(=C\c2cc([N+](=O)[O-])ccc2OCc2ccccc2Cl)SC1=S	-	-	-	+	-	45
CC(C)OC(=O)c1c(N)n(CCCN2CCOCC2)c2nc3ccccc3nc12	-	-	-	-	-	-
COc1ccc2oc(C(=O)N(C)CCOc3ccccc3)c(C)c2c1	-	-	-	-	-	-
Cc1cccc2c1N(CCCOc1ccccc1)C(=O)C2=O	-	-	-	-	-	-
COc1ccc(Cl)cc1-c1n[nH]c(=S)n1C1CCCCC1	-	97	-	-	-	-
CC1CCN(C(=O)CSc2nncn2-c2ccccn2)CC1	-	73.8	38.8	-	-	-
SMILES	APOBEC3G inh	PHOSPHO1 inh	MLLE-PAM2 inh	PABP polyA inh	APOBEC3A inh	eIF4H FP inh
CN(C)CCCNC(=O)c1cc(C(=O)c2cccc(Cl)c2Cl)c[nH]1	-	-	-	-	-	-
COc1ccc(S(=O)(=O)CCC(=O)N2c3ccccc3CC2C)cc1 (stereo unspecified)	-	-	-	-	-	-
O=C(O)C1CCC(N2C(=O)c3c(Cl)c(Cl)c(Cl)c(Cl)c3C2=O)CC1 (stereo unspecified)	.	-	.	-	.	-
COC(=O)COc1ccc(C2Nc3c(Cl)ccc(C(=O)O)c3C3C=CCC32)cc1 (stereo unspecified)	-	-	-	+	-	-
COc1cc(/C=N/NC(=O)c2ccncc2)ccc1OC(=O)c1cccc(Br)c1	-	-	-	-	-	-
COC(=O)C1(Cc2cc(-c3ccc([N+](=O)[O-])cc3)no2)CCN(C(=O)OC(C)(C)C)CC1	-	.	-	.	-	.
O=C1C(Cl)=C(N2CCN(Cc3ccccc3)CC2)C(=O)N1c1ccccc1	-	-	-	+	-	?
Cc1ccc(C)c(N2C(=O)c3ccc(C(=O)Nc4ccccn4)cc3C2=O)c1	.	.	-	.	.	.
CCC(CC)NC(=O)c1ccc(NS(=O)(=O)c2ccc3[nH]c(=O)[nH]c3c2)cc1	-	-	-	-	-	-
O=C(Nc1nccs1)c1cccc(N2C(=O)c3cccc4c([N+](=O)[O-])ccc(c34)C2=O)c1	-	78	-	-	-	-
CC1CCC(NC(=O)CCS(=O)(=O)c2ccc3c(c2)NC(=O)CS3)CC1 (stereo unspecified)	-	-	-	-	-	-
Cc1ccc(OCCNC(=O)C(C)SCC(=O)Nc2ccc(F)cc2)cc1 (stereo unspecified)	-	.	-	.	-	.
CCN(CC)C1CCN(C(=O)c2ccc(OC3CCN(C(=O)CCOC)CC3)cc2)C1 (stereo unspecified)	.	.	-	.	.	.
Cc1ccc(CN(Cc2ccco2)C(=S)NCC(=O)NCc2cccnc2)cc1	-	-	-	-	-	-
Cc1ccc(-n2c(C)cc(C(=O)CN3CCCCC3)c2C)cc1	-	-	-	-	-	-
O=C(C[n+]1cccc(CNC(=O)c2ccc(OC(F)F)cc2)c1)c1ccccc1	-	61	-	-	-	-
CCOP(=O)(OCC)C(Nc1ccccc1)c1ccc2c(c1)OCO2 (stereo unspecified)	-	.	-	.	-	.
Cc1ccc(-n2c(Cc3cccn3C)nnc2SCC(=O)NCc2ccco2)cc1	-	78	-	-	-	-
Cn1c(SCC(=O)c2ccc(O)c(O)c2)nnc1-c1cccs1	-	62	-	+	-	50
Cc1csc(NC(=O)CN(C)S(=O)(=O)c2cccc3cccnc23)n1	-	-	-	-	-	-
COc1ccccc1Nc1nc2ccc(C)cc2n2cnnc12	-	-	-	-	-	-
CC(C)(C)c1ccc(C(=O)Nc2ccc(C(=O)NCc3cccnc3)cc2)cc1	-	-	-	-	-	-
Cc1ccc(/C=N/NC(=O)Cn2cncn2)cc1	-	-	-	-	-	-
Cc1ccc(C)c(NC(=O)CN(C)C(=O)c2cc(C3CC3)nn2-c2ccccc2)c1	-	.	-	.	-	.
O=C(NC(=S)NNC(=O)c1cccs1)c1ccc(Br)o1	-	94	-	-	-	-
SMILES	APOBEC3G inh	PHOSPHO1 inh	MLLE-PAM2 inh	PABP polyA inh	APOBEC3A inh	eIF4H FP inh
O=C(NC1CCCCC1)C1CC(=O)N(CCc2ccc(F)cc2)C1 (stereo unspecified)	-	-	-	-	-	-
Cc1ccc2c(c1)NC(c1cccs1)C1=C(CC(C)(C)CC1=O)N2 (stereo unspecified)	-	-	-	+	-	86
O=C(NCCCc1ccccc1)c1cc(COc2ccc(F)cc2Cl)on1	-	-	-	-	-	-
CCOc1ccc(NC(=O)NCc2ccco2)cc1	-	67	-	-	-	-
CC(=O)c1c(N2CCN(C)CC2)nc(=S)n(Cc2ccccc2)c1C	-	-	-	-	-	-
Oc1c(Br)cc(Br)cc1/C=N/c1nc2c(s1)CCCC2	-	.	-	.	-	.
O=C(O)CCc1cc(I)c(Oc2ccc(O)c(I)c2)c(I)c1	.	-	.	+	.	65.1

Screening data as filed in PubChem BioAssay.
